Test results reported in PubChem BioAssay (NCATS).

test: High-throughput drug toxicity screening in the BPDCN cell line Gen2.2 (AID 1224824); conditions: Gen2.2 BPDCN cells; at 45.8 µM (top of the series) unless noted
Excerpt: Blastic plasmacytoid dendritic cell neoplasm (BPDCN) is a rare, aggressive and largely incurable hematologic malignancy originating from plasmacytoid dendritic cells (pDCs). Although an initial response to chemotherapy is common, BPDCN prognosis is extremely poor and most patients relapse with drug-resistant disease leading to a median overall survival of ~1 year after diagnosis. To explore novel potential therapeutic strategies in BPDCN, we performed a high-throughput drug toxicity screening in BPDCN cell liens, using of a library of 1,912 small molecules, enriched for compounds that are either approved or in early stages of development for cancer therapy.
A total of 500 exponentially growing Gen2.2 cells were seeded per well in 5 uL of media (RPMI + Glutamine, without phenol red plus10% FBS and 1X Pen/Strep) into 1536-well solid white high base tissue culture treated Greiner One Bio Plates (789173-F), using a multidrop combi dispenser and a small sterile cassette. Compounds and controls totaling 23nL per well (negative control DMSO and positive control 9.2 uM Bortezomib-final) were immediately added to the plates using a 1536 head pin tool from Kalypsys. The plates were then covered with stainless steel gasket lids from Kalypsys and incubated for 48 hours at 37C under 95% relative humidity with 5% CO2. After 48 hours, the plates were removed and allowed to reach room temperature before 3 uL of Cell Titer Glo reagent (Promega) were added using an Aurora Flying Reagent Dispenser Bioraptor. The plates were then spun at 1000 rpms to remove bubbles and incubated for 15 minutes at room temperature before reading on a ViewLux using a luminescent filter with a 10 second exposure. The relative luciferase units were used to calculated percent activity using DMSO as 100% and Bortezomib as 0%.

| Structure (SMILES) | cell viability, % of control (lower = more cytotoxic) [%] |
| --- | --- |
| CCc1ccc(CCOc2ccc(CC3SC(=O)NC3=O)cc2)nc1 (stereo not given) | 142 |
| CC1(C)Cc2c(-c3ccccc3)c(-c3ccc(Cl)cc3)c(CC(=O)O)n2C1 | 71.9 |
| CC(c1cc2ccccc2s1)N(O)C(N)=O (stereo not given) | 150 |
| NNCCc1ccccc1 | 133 |
| COc1cc(Nc2ncc3c(n2)-c2ccc(Cl)cc2C(c2c(F)cccc2OC)=NC3)ccc1C(=O)O | 24.8 |
| CC(C)(C)OC(=O)CN(Cc1ccc(Cl)cc1)Cc1ccc([N+](=O)[O-])s1 | 18.4 |
| Cc1cc(SCc2sc(-c3ccc(C(F)(F)F)cc3)nc2C)ccc1OCC(=O)O | 101 |
| N[C@@H]1CONC1=O | 150 |
| CN(C)c1ccc(C2Nc3ccc4ccccc4c3C3=C2C(=O)CC(C)(C)C3)cc1Br (stereo not given) | 119 |
| Cc1ccc(NC(=O)c2cccc(C(C)(C)C#N)c2)cc1Nc1ccc2ncn(C)c(=O)c2c1 | 8.79 |
| CC(C)C[C@H](NC(=O)[C@@H](O)[C@H](N)Cc1ccccc1)C(=O)O | 103 |
| Cc1ccc(-n2nc(C(C)(C)C)cc2NC(=O)Nc2ccc(OCCN3CCOCC3)c3ccccc23)cc1 | 240 |
| CCN(CC)CCCC(C)Nc1ccnc2cc(Cl)ccc12 (stereo not given) | 103 |
| COc1ccc(COc2cc3oc(=O)c4cc(C(C)O)ccc4c3cc2OC)cc1 (stereo not given) | 14.7 |
| Cc1n[nH]c(C)c1Cc1sc2c(c1C(=O)N1C[C@H](O)CO1)c(=O)n(C)c(=O)n2CC(C)C | 109 |
| CC(C[N+](C)(C)C)OC(N)=O (stereo not given) | 120 |
| Cc1cnc(Nc2ccc(OCCN3CCCC3)cc2)nc1Nc1cccc(S(=O)(=O)NC(C)(C)C)c1 | 112 |
| Cn1cnc2c(F)c(Nc3ccc(Br)cc3Cl)c(C(=O)NOCCO)cc21 | 4.9 |
| NS(=O)(=O)c1cc2c(cc1Cl)NC=NS2(=O)=O | 71.6 |
| O=C(Nc1nc2ccccc2n1CCN1CCOCC1)c1cccc([N+](=O)[O-])c1 | 43.3 |

| Structure (SMILES) | cell viability, % of control (lower = more cytotoxic) [%] |
| --- | --- |
| CCOC(=O)N1CCC(=C2c3ccc(Cl)cc3CCc3cccnc32)CC1 | 186 |
| CNC(=O)c1ccc(N2C(=S)N(c3ccc(C#N)c(C(F)(F)F)c3)C(=O)C2(C)C)cc1F | 185 |
| CNCc1ccc(-c2[nH]c3cc(F)cc4c3c2CCNC4=O)cc1 | 80.5 |
| O=c1ncn2nc(Sc3ccc(F)cc3F)ccc2c1-c1c(Cl)cccc1Cl | 98.9 |
| O=C1[C@H](Cc2ccc(O)cc2)N2C(=O)CCN(C(=O)NCc3ccccc3)[C@H]2CN1Cc1cccc2ccccc12 | 6.07 |
| Clc1cccc(Cl)c1NC1=NCCN1 | 144 |
| CO[C@@H]1[C@H](N(C)C(=O)c2ccccc2)C[C@H]2O[C@]1(C)n1c3ccccc3c3c4c(c5c6ccccc6n2c5c31)C(=O)NC4 | 21.1 |
| Cc1ccnc(NS(=O)(=O)c2ccc(NC(=O)Nc3ccc(S(=O)(=O)Nc4nccc(C)n4)cc3)cc2)n1 | 75.2 |
| OC(CN1CCC(Cc2ccc(F)cc2)CC1)c1ccc(Cl)cc1 (stereo not given) | 156 |
| Cc1cc(C=c2sc3nc4ccccc4n3c2=O)c(C)n1-c1ccccc1 | 74.1 |
| CN(C(=O)c1ccc(F)cc1C(F)(F)F)C1CCN(c2nnc(-c3ccnn3C)c3ccccc23)CC1 | 13.6 |
| Cn1cc(-c2ccc3nnc(C(F)(F)c4ccc5ncccc5c4)n3n2)cn1 | 55.7 |
| CCOc1ccn(-c2ccc(F)cc2)c(=O)c1C(=O)Nc1ccc(Oc2ccnc(N)c2Cl)c(F)c1 | 145 |
| COc1cc(F)c(F)c(Nc2ccc(I)cc2F)c1NS(=O)(=O)C1(C[C@H](O)CO)CC1 | 27.8 |
| COc1ccc(CCN2CCN(CCCc3ccccc3)CC2)cc1OC | 340 |
| CCn1cc(C(=O)O)c(=O)c2cc(F)c(N3CCNC(C)C3)c(F)c21 (stereo not given) | 176 |
| Cc1c(C)c2c(c(C)c1O)CCC(C)(COc1ccc(CC3SC(=O)NC3=O)cc1)O2 (stereo not given) | 31.1 |
| N#CC[C@H](C1CCCC1)n1cc(-c2ncnc3[nH]ccc23)cn1 | 230 |
| CN1CCN(CCCN2c3ccccc3Sc3ccc(C(F)(F)F)cc32)CC1 | 55.3 |
| O=NN(CCCl)C(=O)NCCCl | 114 |
